Among the data in PubChem BioAssay (NCATS) are Potency and outcome values, retold here.

Values joined by “and” are separate entries in the source; they are usually repeats but may differ in a detail not shown here. Identical values can stand only once. Values without a mark were called inactive. Results filed as inconclusive are left out. Active and inactive are the calls of the source. The call rests on the fitted dose curve; in most records, active means well fitted curve in the direction sought with a large enough effect; inconclusive means small, poorly fitted or top-dose-only effect, or another doubt; inactive means no such curve, though single readings can be large; an effect the other way counts as inactive or inconclusive.

Assay [1] deals with N-terminal Xaa-Pro-Lys N-methyltransferase 1 (Homo sapiens) (UniProt Q9BV86). The assay can be described thus: qHTS Assay for Inhibitors of N-terminal methyltransferase 1 (NTMT1): LOPAC validation of the NTMT1 SAHH-coupled ThioGlo3 Assay (AID 1347143).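 Further: SAH from peptide methylation measured as thiol fluorescence via SAHH coupling and ThioGlo3; nearly all actives have a fitted effect of over 70% in size.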 Further: potency means the concentration at half of the fitted maximal effect. The gist of the method:
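NTMT1 125nM + cpds (various conc.), 1 min RT; add SAM 100uM/SAHH 10uM/ThioGlo3 15uM (addition mix). SAHH-coupled thiol detection, Ex340/Em450, t0 and 30 min RT; signal normalized to background. LOPAC 1280-cpd pilot.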
Background: qHTS replaces the single test concentration by a dilution series.

The test system of assay [2] is Zika virus NS2B-NS3 protease (unlinked). The assay can be described thus: Optimization of GU AMC qHTS for Zika virus inhibitors: Unlinked NS2B-NS3 protease assay (AID 1347151). Further: nearly all actives have a fitted effect of over 80% in size. Further: potency means the concentration at half of the fitted maximal effect. The gist of the method:
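Noncovalent complex of NS2B hydrophilic domain and NS3 protease domain, 25 nM final, in 10 mM Tris-HCl pH 8.0, 0.01% Tween 20. AMC fluorescence change over 15 min at room temperature was fitted to a 4-parameter Hill equation.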

In assay [3] the test system is Zika virus NS2B-NS3 protease. Description: Primary screen GU AMC qHTS for Zika virus inhibitors (AID 1347154). Further: nearly all actives have a fitted effect of over 70% in size. Further: potency means the concentration at half of the fitted maximal effect. A digest of the protocol: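 Fluorogenic AMC-substrate cleavage by noncovalent NS2B-NS3 protease complex (25 nM, pH 8.0 Tris buffer with Tween 20) followed for 15 minutes at room temperature (~20% conversion). Percent inhibition from ex340/em450 signal change, fitted by 4-parameter Hill equation.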

Assay [4] deals with Lysine-specific demethylase 5B (Homo sapiens) (UniProt Q9UGL1). Description: Optimization screen for KDM5B Histone Demethylases FDH coupled qHTS against the LOPAC library (AID 1347166). A digest of the protocol: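 KDM5BDeltaAP (200nM final) in 50mM HEPES pH 7.5, 0.01% Tween-20 was preincubated with compound for 10 min at room temperature. A substrate mix of 12.5uM H3K4Me3, 25uM a-ketoglutarate, ascorbate, Fe2+, NAD+ and formaldehyde dehydrogenase was then added. NADH fluorescence (340/450 nm) was read initially and after 30 min.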

Assay [5] in a line: qHTS to identify inhibitors of the type 1 interferon - major histocompatibility complex class I in skeletal muscle: primary screen against the NCATS LOPAC collection (AID 1347405).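 Further: lytic HiBiT luminescence reporting HLA-B protein level.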 A digest of the protocol: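 After 24 h at 37 C with compounds (7-point, 1:4.3 dilutions, 46 uM top final) plus 4 ng/ml IFN-beta, luminescence from lytic HiBiT detection was measured. HLA-B*08:01 in C25cl48 myoblasts carried an endogenous C-terminal HiBiT tag; medium lacked dexamethasone.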

Assay [6] can be described thus: qHTS to identify inhibitors of the type 1 interferon - major histocompatibility complex class I in skeletal muscle: primary screen against the NCATS Pharmaceutical Collection (AID 1347407).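 Further: luminescence of HiBiT knocked into endogenous HLA-B as interferon-induced MHC class I level.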 A digest of the protocol:
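Immortalized human myoblasts (C25cl48) with HiBiT knocked into endogenous HLA-B*08:01 were stimulated with 4 ng/ml IFN-beta and treated with compounds (8-point, 1:5, top 46 uM final) for 24 h at 37 C; HiBiT lytic luminescence read.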

A short description of assay [7]: qHTS for inhibitors of adenylyl cyclases using a fission yeast platform: a pilot screen against the NCATS LOPAC library (AID 1347410). A digest of the protocol: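 S. pombe CHP2027 (AC9-GNAS-PDE4D2) carrying a PKA-repressed fbp1-GFP reporter was exposed to LOPAC compounds (final up to 57 µM) for 18 h at 30C in the dark, in EMM with histidine, lysine and uracil; GFP gain-of-signal read by laser scanning cytometry.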

Assay [8] has as its system Zika virus NS2B-NS3 protease (unlinked complex). Description: Primary screen GU Rhodamine qHTS for Zika virus inhibitors: Unlinked NS2B-NS3 protease assay (AID 1347159). Further: nearly all actives have a fitted effect of over 60% in size. Further: potency means the concentration at half of the fitted maximal effect. The gist of the method:
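Percent inhibition came from the 15-min rise in Rhodamine110 fluorescence (1.5 microM substrate, ~15% conversion), normalized to no-inhibitor and no-enzyme wells and Hill-fitted. Unlinked protease, 25 nM, pH 8.0 Tris buffer; compounds up to 114 microM, 15-min preincubation.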

Assay [9] has as its system Zika virus NS2B-NS3 protease (linked construct). The assay can be described thus: Primary screen NINDS Rhodamine qHTS for Zika virus inhibitors (AID 1347160). Further: nearly all actives have a fitted effect of over 55% in size. A digest of the protocol:
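Rhodamine110-peptide cleavage (1.5 µM substrate) by 25 nM linked NS2B-NS3 enzyme at pH 8.0 (Tris, Tween 20), after 15 min RT preincubation with compounds; 15-min fluorescence change normalized to controls and Hill-fitted.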

Assay [10] is described as follows: Confirmatory screen GU Rhodamine qHTS for Zika virus inhibitors qHTS (AID 1347157). Further: potency means the concentration at half of the fitted maximal effect; nearly all actives have a fitted effect of over 70% in size. The gist of the method: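 A qHTS format was used, with compound concentrations ranging up to 114 microM. Each compound was preincubated with 25 nM NS2B-NS3 protease, and the substrate was then added at 1.5 microM. Curves were fitted with a 4-parameter Hill model.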
A short description of assay [11]: ZIKV-mCherry secondary qHTS for Zika virus inhibitors (AID 1347158). Further: potency means the concentration at half of the fitted maximal effect. The gist of the method:
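Percent infection is the share of Hoechst-identified Vero nuclei with mCherry signal above 450 RFU (3 SD over negative controls). Cells were infected with recombinant ZIKV-mCherry at MOI 1 after compound addition and imaged 48–72 h later.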

Assay [12] is described as follows: Confirmatory screen NINDS Rhodamine qHTS for Zika virus inhibitors (AID 1347161). Further: nearly all actives have a fitted effect of over 60% in size. Further: potency means the concentration at half of the fitted maximal effect. A digest of the protocol:
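Enzyme (25 nM, linked NS2B-NS3) was preincubated 15 min with compound in 10 mM Tris-HCl pH 8.0, 0.01% Tween 20. Rhodamine110 substrate (1.5 microM) was then added and fluorescence read at start and after 15 min.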

Assay [13] concerns Zika virus NS2B-NS3 protease (linked). Description: 384 well plate NINDS AMC confirmatory qHTS for Zika virus inhibitors (AID 1347163). Further: nearly all actives have a fitted effect of over 50% in size. Further: potency means the concentration at half of the fitted maximal effect. A digest of the protocol:
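Fluorescence at 355/460 nm was read after 25 minutes of cleavage of 30 microM Ac-VKTGKR-AMC at room temperature, in the dark. Before substrate addition, compounds (up to 1 mM final) sat ~15 minutes with 5, 30 or 60 nM linked protease. Signals were normalized to no-enzyme and no-inhibitor wells.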

Assay [14] concerns Zika virus NS2B-NS3 protease (linked construct). The assay can be described thus: 384 well plate NINDS Rhodamine confirmatory qHTS for Zika virus inhibitors (AID 1347164).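 Further: fluorescence from protease cleavage of Ac-LKRR-rhodamine 110 substrate; nearly all actives have a fitted effect of over 65% in size.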 Further: potency means the concentration at half of the fitted maximal effect. A digest of the protocol: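 Linked protease at a final 5 nM, 30 nM or 60 nM was preincubated ~15 min with compounds, then given 10 microM Ac-LKRR-Rhodamine 110. Fluorescence (ex 485/em 538 nm) after 25 min in the dark at room temperature.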

For another assay, the target named is Furin (Homo sapiens) (UniProt P09958). The assay can be described thus: Furin counterscreen qHTS for Zika virus inhibitors (AID 1347149). Further: nearly all actives have a fitted effect of over 70% in size. Further: potency means the concentration at half of the fitted maximal effect. A digest of the protocol: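 Counterscreen measures cleavage of 2 microM BOC-RVRR-AMC, below its ~15 microM Km, by 5 nM full-length human furin at pH 7.0 after a 15-min compound preincubation. Inhibition derives from the 15-min fluorescence increase at 37C.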
On the technique in general: Counterscreens check selectivity or assay interference.

Assay [15] concerns Zika virus NS2B-NS3 protease (unlinked complex). Description: Confirmatory screen GU AMC qHTS for Zika virus inhibitors (AID 1347153). Further: nearly all actives have a fitted effect of over 70% in size. A digest of the protocol:
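Compounds were preincubated 15 min at room temperature with 25 nM noncovalent NS2B-NS3 protease at pH 8.0; AMC substrate added at 10 microM and 15-min fluorescence gain (340/450 nm) converted to percent inhibition, fitted 4-parameter.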

A short description of assay [16]: Vero cells viability qHTS for Zika virus inhibitors (AID 1347167). The gist of the method: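 Luminescent ATP readout (CellTiter Glo) after 30 min at 37 degrees C gives viability; cells in DMEM + 4% FBS were treated 24 to 48 hours with compound, following overnight attachment.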
A short description of assay [17]: Tertiary RLuc qRT-PCR qHTS assay for Zika virus inhibitors (AID 1347169). Further: nearly all actives have a fitted effect of over 55% in size. Further: potency means the concentration at half of the fitted maximal effect. The gist of the method: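 Vero cells (1,000 per well) plated overnight at 37 degrees C, treated with compound in DMSO, then infected with recombinant ZIKV-RLuc (Cambodian) at MOI 1-2 for 48-72 hrs. Live-cell Renilla luciferase substrate added; luminescence read after 1-1.5 hrs.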

N-terminal Xaa-Pro-Lys N-methyltransferase 1 (Homo sapiens), sequence (Q9BV86 whole entry, looked up): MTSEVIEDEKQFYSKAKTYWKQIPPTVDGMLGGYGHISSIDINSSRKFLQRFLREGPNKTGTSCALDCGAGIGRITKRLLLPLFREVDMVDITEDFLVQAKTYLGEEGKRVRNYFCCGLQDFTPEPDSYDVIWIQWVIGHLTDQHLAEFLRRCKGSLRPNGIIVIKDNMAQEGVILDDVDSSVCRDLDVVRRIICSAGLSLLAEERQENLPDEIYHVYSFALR
Furin (Homo sapiens), sequence (P09958 whole entry, looked up): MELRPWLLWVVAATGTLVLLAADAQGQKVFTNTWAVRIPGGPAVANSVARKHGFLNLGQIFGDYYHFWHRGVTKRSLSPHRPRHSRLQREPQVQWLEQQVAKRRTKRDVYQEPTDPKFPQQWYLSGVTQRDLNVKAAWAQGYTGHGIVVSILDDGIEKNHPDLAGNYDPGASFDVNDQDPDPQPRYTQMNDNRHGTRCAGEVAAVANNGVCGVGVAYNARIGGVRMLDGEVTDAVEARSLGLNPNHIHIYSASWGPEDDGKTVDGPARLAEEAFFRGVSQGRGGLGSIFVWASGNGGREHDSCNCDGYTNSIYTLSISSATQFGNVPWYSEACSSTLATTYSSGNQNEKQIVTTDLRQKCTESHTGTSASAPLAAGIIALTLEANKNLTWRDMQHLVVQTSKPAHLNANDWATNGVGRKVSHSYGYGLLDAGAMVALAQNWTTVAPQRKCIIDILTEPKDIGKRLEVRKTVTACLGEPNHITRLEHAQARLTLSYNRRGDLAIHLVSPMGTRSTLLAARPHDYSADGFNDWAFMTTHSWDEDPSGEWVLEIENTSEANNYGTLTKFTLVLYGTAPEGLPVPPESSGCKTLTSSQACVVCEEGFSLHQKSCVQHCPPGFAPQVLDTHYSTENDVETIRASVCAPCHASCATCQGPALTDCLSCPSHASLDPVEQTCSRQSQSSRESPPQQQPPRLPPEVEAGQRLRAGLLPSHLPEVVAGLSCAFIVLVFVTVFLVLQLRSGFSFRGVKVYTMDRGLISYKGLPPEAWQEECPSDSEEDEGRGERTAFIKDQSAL
Lysine-specific demethylase 5B (Homo sapiens), sequence (Q9UGL1 whole entry, looked up): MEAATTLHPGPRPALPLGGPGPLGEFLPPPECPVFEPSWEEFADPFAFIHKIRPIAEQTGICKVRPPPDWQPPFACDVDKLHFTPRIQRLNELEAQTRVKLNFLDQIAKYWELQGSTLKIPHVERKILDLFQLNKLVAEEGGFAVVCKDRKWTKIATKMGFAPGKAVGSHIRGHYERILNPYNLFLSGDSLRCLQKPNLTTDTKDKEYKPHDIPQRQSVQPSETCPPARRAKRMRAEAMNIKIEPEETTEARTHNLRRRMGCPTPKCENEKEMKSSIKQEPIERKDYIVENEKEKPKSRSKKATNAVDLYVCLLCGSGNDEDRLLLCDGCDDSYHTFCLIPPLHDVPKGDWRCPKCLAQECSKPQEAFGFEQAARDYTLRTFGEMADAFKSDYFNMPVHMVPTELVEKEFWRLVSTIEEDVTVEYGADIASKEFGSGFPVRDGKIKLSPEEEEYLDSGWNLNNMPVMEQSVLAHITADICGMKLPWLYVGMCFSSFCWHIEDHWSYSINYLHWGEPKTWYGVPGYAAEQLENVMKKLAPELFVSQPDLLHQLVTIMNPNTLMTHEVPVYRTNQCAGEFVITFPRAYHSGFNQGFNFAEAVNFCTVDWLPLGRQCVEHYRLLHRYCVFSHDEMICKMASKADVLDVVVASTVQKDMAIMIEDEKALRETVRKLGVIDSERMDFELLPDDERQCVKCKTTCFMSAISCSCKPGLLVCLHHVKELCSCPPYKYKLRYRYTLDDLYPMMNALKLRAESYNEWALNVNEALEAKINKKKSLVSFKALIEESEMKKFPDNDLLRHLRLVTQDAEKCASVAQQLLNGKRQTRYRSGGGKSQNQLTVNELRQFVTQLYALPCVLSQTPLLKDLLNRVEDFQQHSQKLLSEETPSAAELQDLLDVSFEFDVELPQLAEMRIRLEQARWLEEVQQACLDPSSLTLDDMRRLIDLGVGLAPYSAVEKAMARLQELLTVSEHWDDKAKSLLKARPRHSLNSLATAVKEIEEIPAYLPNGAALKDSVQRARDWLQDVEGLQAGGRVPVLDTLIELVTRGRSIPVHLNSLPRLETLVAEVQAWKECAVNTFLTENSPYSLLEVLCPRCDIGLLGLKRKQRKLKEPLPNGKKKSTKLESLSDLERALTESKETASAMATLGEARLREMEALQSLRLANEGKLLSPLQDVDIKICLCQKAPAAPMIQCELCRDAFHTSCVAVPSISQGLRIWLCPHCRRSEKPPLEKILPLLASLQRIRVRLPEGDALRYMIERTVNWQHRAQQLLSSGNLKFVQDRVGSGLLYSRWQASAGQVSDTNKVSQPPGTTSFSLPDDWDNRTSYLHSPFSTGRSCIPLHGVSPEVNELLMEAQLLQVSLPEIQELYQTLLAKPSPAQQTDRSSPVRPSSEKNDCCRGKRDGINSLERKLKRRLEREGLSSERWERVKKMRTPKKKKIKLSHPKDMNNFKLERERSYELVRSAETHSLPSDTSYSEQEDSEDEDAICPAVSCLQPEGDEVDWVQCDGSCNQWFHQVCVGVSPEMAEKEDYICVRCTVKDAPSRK

For the compound `CCCC(CCC)C(=O)O`, the Potency entry in assay [1], in assay [2], in assay [3] and in assay [5] was “inactive” each time. Moreover, the outcome in assay [4], in assay [6] and in [7] was inactive.

For `CCc1cncnc1N1CCN(Cc2nc3ccc(C(F)(F)F)cc3[nH]2)CC1`, the Potency entry in [1], in assay [2], in assay [3], in assay [8], in [9] and in [5] was “inactive” in each case. Also, in assay [7], the call was inactive.

`CCN(c1ccccc1)c1cc(NC)[n+](C)c(C)n1`: the Potency entry in assay [3] was “inactive”.

With `Cc1cc2c(C(C)C)c(O)c(O)c(C=O)c2c(O)c1-c1c(C)cc2c(C(C)C)c(O)c(O)c(C=O)c2c1O`, the Potency is 56.2 µM (active) in assay [1]; 0.377 µM (active) in [2]; 2.51 µM (active) in [10]; 2.51 µM (active) in [11]; 2 µM (active) in [12]; 35.5 µM (active) in assay [13]. The Potency result in assay [14] is “inactive”. The result in assay [6] and in assay [7] was inactive.

Take `Cn1c(=O)c(F)c(Nc2ccc(I)cc2F)c2c(=O)n(C[C@@H](O)CO)cnc21`: in assay [3], the Potency entry is “inactive”.

`Cc1cccc(-c2nn(C(=S)Nc3ccccc3)cc2-c2ccnc3ccccc23)n1`: the Potency result in assay [3] is “inactive”.

Take `NC[C@H](O)c1ccc(O)c(O)c1`: the Potency entry in assay [2] and in [5] was “inactive” each time. In addition, the Potency in assay [3] was 10.2 µM (active) and 11.9 µM (active). The compound was called inactive in assay [6] and in assay [7].

Take `NNCCc1ccccc1`: the Potency result in [2], in assay [3] and in assay [5] was “inactive” throughout. Moreover, the compound was called inactive in [6] and in assay [7].

`CCCc1nn(C)c2c(=O)[nH]c(-c3cc(S(=O)(=O)N4CCN(C)CC4)ccc3OCC)nc12`: the Potency result in [2], in assay [3], in [8], in assay [9] and in [5] was “inactive” throughout. In addition, the result in assay [6] and in assay [7] was inactive.

`CC(C)c1onc(-c2c(Cl)cccc2Cl)c1COc1ccc(/C=C/c2cccc(C(=O)O)c2)c(Cl)c1`: the Potency was 8.55 µM (active) in the assay with Furin (Homo sapiens), 24.1 µM (active) in [15], 6.7 µM (active) in assay [3] and 2.47 µM (active) in assay [12]. Also, the Potency entry in assay [13] and in assay [14] was “inactive” throughout.

Take `O=C(C=Cc1ccc(/C=C/C(=O)Nc2ccc(C3=NCCN3)cc2)cc1)Nc1ccc(C2=NCCN2)cc1`: the Potency result in assay [3] is “inactive”.

As to `N#Cc1ccc(C(c2ccc(C#N)cc2)n2cncn2)cc1`, the Potency result in [3] was “inactive”.

With `NCCc1ccc(O)c(O)c1`, the Potency in assay [1] is 44.7 µM (active). In addition, the Potency entry in [3] and in [5] was “inactive” throughout. In addition, the compound was called inactive in assay [6] and in [7].

For the compound `O=C(O)CCc1ccc(NCc2cccc(Oc3ccccc3)c2)cc1`, the Potency entry in [2], in [3] and in [5] was “inactive” each time. The compound was classed as inactive in [7].

As to `Cc1[nH]c(=O)c(C#N)cc1-c1ccncc1`, the Potency result in assay [15], in [3], in assay [12], in assay [17] and in assay [5] was “inactive” each time. Also, the call in [16], in assay [6] and in [7] was inactive.

Regarding `CC(=O)Oc1ccccc1C(=O)O`, the values for the Potency in assay [2] and in assay [3] were 26.7 µM (active) and 21.2 µM (active), respectively. Moreover, the Potency result in assay [5] is “inactive”. For the same compound, the outcome in assay [6] and in [7] was inactive.

Regarding `Oc1ccc(C2CNCCc3c2cc(O)c(O)c3Cl)cc1` (stereo not given), the values for the Potency in [1], in assay [2] and in assay [3] were 44.7 µM (active), 16.8 µM (active) and 12.6 µM (active), respectively. Also, the Potency result in [5] is “inactive”. The outcome in [6] and in [7] was inactive.

On to `Nc1cccc(S(=O)(=O)N2CCCN(S(=O)(=O)c3ccc4c(c3)OCCO4)CC2)c1`, for which the Potency entry in assay [3] is “inactive”.

Turning to `Cc1cc2c(F)c(Oc3ncnn4cc(OC[C@@H](C)O)c(C)c34)ccc2[nH]1`, in assay [3], the Potency entry is “inactive”.

On to `Cc1cc(SCc2sc(-c3ccc(C(F)(F)F)cc3)nc2C)ccc1OCC(=O)O`, for which the Potency entry (with Furin (Homo sapiens); in assay [11]) was “inactive” in each case. Besides, the Potency in [10] is 2.48 µM (active); in assay [8] it was 3.55 µM (active); in [12], 2.78 µM (active) and 3.12 µM (active); in assay [13], 2.82 µM (active); in [14], 2.82 µM (active); in assay [17], 14.7 µM (active). Further, in assay [16], the outcome was inactive.
